PubChem BioAssay AID1159580 (chemical genetic matrix, 2015)
Where “and” joins values, the source holds several entries; their conditions need not be identical. Equal values may be shown once. In all, about 5,500 compounds went through this assay and about 2,000 (36%) were called active. Not shown: some 18% with an inconclusive outcome. Rule as the data show it: active = normalized growth mostly below about 0.91 (no sharp cut-off); inconclusive = no clear call, values can overlap the other calls; inactive = mostly above about 0.92. This is one part of the list.

Assay: chemical genetic growth profiling, strain panel (AID 1159580);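 also: tested at 20 µM; growth read once vehicle control cultures reached saturation at 30 °C; 1 = growth at the plate median or of vehicle wells; lower values mean less growth of the strain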
Conditions: S. cerevisiae deletion strains, growth OD
[1] = locus YDR150W, strain NUM1, stronger effect = lower value
[2] = locus YMR263W, strain SAP30, stronger effect = lower value
[3] = locus YMR307W, strain GAS1, stronger effect = lower value
[4] = locus YNL322C, strain KRE1, stronger effect = lower value

Measured: normalized growth

CC1=C(/C=C/C(C)=C/C=C/C(C)=C/C(=O)Nc2ccc(O)cc2)C(C)(C)CCC1
inactive: locus YAL013W, strain DEP1, stronger effect = lower value 0.99 | locus YAL040C, strain CLN3, stronger effect = lower value 1.09 | locus YCL061C, strain MRC1 (second series), stronger effect = lower value 0.995 | [1] 1.01 | locus YDR363W, strain ESC2, stronger effect = lower value 0.968 | locus YER002W, strain NOP16, stronger effect = lower value 1.02 | locus YGR078C, strain PAC10, stronger effect = lower value 1.02 | [2] 0.994 | [3] 0.989 | locus YNL128W, strain TEP1, stronger effect = lower value 1.02 | locus YNL175C, strain NOP13, stronger effect = lower value 1.02 | locus YNL197C, strain WHI3, stronger effect = lower value 1.01 | locus YNL224C, strain SQS1, stronger effect = lower value 0.998 | [4] 0.993 | locus YOR083W, strain WHI5 (second series), stronger effect = lower value 0.952

CC1=C(/C=C/C(C)=C/C=C/C(C)=C/C=C/C=C(C)/C=C/C=C(C)/C=C/C2=C(C)CCCC2(C)C)C(C)(C)CCC1
active: locus YBR009C, strain hhf1, stronger effect = lower value 1.1 [resistant]
inactive: locus YAL021C, strain ccr4, stronger effect = lower value 0.978 | locus YAL026C, strain drs2, stronger effect = lower value 0.997 | locus YAL030W, strain snc1, stronger effect = lower value 0.995 | locus YBL061C, strain skt5, stronger effect = lower value 0.997 | locus YBR021W, strain FUR4, stronger effect = lower value 0.99 | locus YBR023C, strain chs3, stronger effect = lower value 0.992 | locus YBR171W, strain sec66, stronger effect = lower value 0.977 | locus YBR229C, strain ROT2, stronger effect = lower value 1.01 | locus YBR231C, strain swc5, stronger effect = lower value 1.02 | locus YBR279W, strain paf1, stronger effect = lower value 0.987 | locus YCL011C, strain gbp2, stronger effect = lower value 0.997 | locus YCL016C, strain dcc1, stronger effect = lower value 1.01 | locus YCL029C, strain bik1, stronger effect = lower value 1.02 | locus YCL061C, strain MRC1, stronger effect = lower value 0.995 | locus YCL069W, strain vba3, stronger effect = lower value 0.997 | locus YCR088W, strain abp1, stronger effect = lower value 0.995 | locus YDL005C, strain med2, stronger effect = lower value 0.998 | locus YDL035C, strain GPR1, stronger effect = lower value 1 | locus YDL040C, strain nat1, stronger effect = lower value 0.995 | locus YDL074C, strain BRE1, stronger effect = lower value 1 | locus YDL101C, strain DUN1, stronger effect = lower value 1.01 | locus YDL134C, strain PPH21, stronger effect = lower value 1.01 | locus YDL185W, strain tfp1, stronger effect = lower value 1.02 | locus YDL192W, strain arf1, stronger effect = lower value 1.02 | locus YDR001C, strain nth1, stronger effect = lower value 0.987 | locus YDR069C, strain doa4, stronger effect = lower value 0.994 | locus YDR101C, strain arx1, stronger effect = lower value 0.982 | locus YDR137W, strain rgp1, stronger effect = lower value 0.964 | [1] 1.01 | locus YDR159W, strain sac3, stronger effect = lower value 1.01 | locus YDR162C, strain NBP2, stronger effect = lower value 1.02 | locus YDR195W, strain ref2 0.999 | locus YDR297W, strain sur2, stronger effect = lower value 1.02 | locus YDR318W, strain mcm21, stronger effect = lower value 1.01 | locus YDR334W, strain swr1, stronger effect = lower value 0.99 | locus YDR335W, strain msn5, stronger effect = lower value 0.997 | locus YDR388W, stronger effect = lower value 1.01 | locus YDR392W, strain spt3, stronger effect = lower value 0.982 | locus YDR502C, strain sam2, stronger effect = lower value 0.993 | locus YEL003W, strain gim4, stronger effect = lower value 1.02 | locus YEL037C, strain rad23, stronger effect = lower value 0.999 | locus YEL061C, strain CIN8 (second series), stronger effect = lower value 0.997 | locus YEL061C, strain CIN8, stronger effect = lower value 1.01 | locus YER015W, strain faa2, stronger effect = lower value 0.973 | locus YER016W, strain bim1, stronger effect = lower value 1 | locus YER110C, stronger effect = lower value 1 | locus YER111C, strain swi4, stronger effect = lower value 0.983 | locus YER155C, strain BEM2 (second series), stronger effect = lower value 1.04 | locus YER155C, strain BEM2, stronger effect = lower value 1.01 | locus YER167W, strain BCK2, stronger effect = lower value 1.01 | locus YFR010W, strain ubp6, stronger effect = lower value 1 | locus YGL078C, strain dbp3, stronger effect = lower value 0.996 | locus YGL086W, strain mad1, stronger effect = lower value 1.01 | locus YGL167C, strain pmr1, stronger effect = lower value 0.992 | locus YGL173C, strain kem1, stronger effect = lower value 1 | locus YGL227W, strain vid30, stronger effect = lower value 0.99 | locus YGL240W, strain doc1, stronger effect = lower value 1.02 | locus YGL248W, strain PDE1, stronger effect = lower value 1.01 | locus YGL253W, strain hxk2, stronger effect = lower value 0.949 | locus YGR135W, strain pre9, stronger effect = lower value 1.03 | locus YGR229C, strain SMI1, stronger effect = lower value 1 | locus YGR252W, strain gcn5, stronger effect = lower value 0.998 | locus YHR013C, strain ard1, stronger effect = lower value 0.967 | locus YHR027C, strain rpn1, stronger effect = lower value 1.01 | locus YHR030C, strain SLT2, stronger effect = lower value 1.02 and 1.01 | locus YHR079C, strain IRE1 (second series), stronger effect = lower value 1 | locus YHR079C, strain IRE1, stronger effect = lower value 1.04 | locus YHR094C, strain hxt1, stronger effect = lower value 0.999 | locus YHR129C, strain ARP1, stronger effect = lower value 1.01 | locus YHR142W, strain chs7, stronger effect = lower value 0.967 | locus YHR200W, strain rpn10, stronger effect = lower value 1.01 | locus YIL066C, strain RNR3, stronger effect = lower value 1.01 | locus YIL073C, strain SPO22, stronger effect = lower value 1.07 | locus YIL125W, strain kgd1, stronger effect = lower value 0.998 | locus YIR030C, strain dcg1, stronger effect = lower value 1 | locus YJL092W, strain hpr5, stronger effect = lower value 0.992 | locus YJL095W, strain BCK1 (second series), stronger effect = lower value 0.989 | locus YJL095W, strain BCK1, stronger effect = lower value 1.03 and 1.02 | locus YJL115W, strain asf1, stronger effect = lower value 0.996 | locus YJL129C, strain trk1, stronger effect = lower value 0.969 | locus YJL134W, strain LCB3, stronger effect = lower value 1.01 | locus YJL154C, strain vps35, stronger effect = lower value 0.999 | locus YJL164C, strain tpk1, stronger effect = lower value 1.01 | locus YJL166W, strain qcr8, stronger effect = lower value 0.955 | locus YJL168C, strain set2, stronger effect = lower value 1 | locus YJL187C, strain SWE1 (second series), stronger effect = lower value 1.01 | locus YJL187C, strain SWE1, stronger effect = lower value 0.995 | locus YJR043C, strain POL32, stronger effect = lower value 1.01 | locus YJR066W, strain TOR1, stronger effect = lower value 0.974 | locus YKL009W, strain mrt4, stronger effect = lower value 0.941 | locus YKL068W, stronger effect = lower value 1.01 | locus YKL085W, strain MDH1 (second series), stronger effect = lower value 0.983 | locus YKL085W, strain MDH1, stronger effect = lower value 0.983 | locus YKL160W, strain elf1, stronger effect = lower value 0.927 | locus YKR001C, strain vps1, stronger effect = lower value 0.986 | locus YKR026C, strain gcn3, stronger effect = lower value 0.987 | locus YKR091W, strain srl3, stronger effect = lower value 0.991 | locus YLL001W, strain dnm1, stronger effect = lower value 0.926 | locus YLL026W, stronger effect = lower value 0.999 | locus YLL041C, strain sdh2, stronger effect = lower value 1.03 | locus YLR027C, strain aat2, stronger effect = lower value 0.998 | locus YLR039C, strain RIC1, stronger effect = lower value 0.996 | locus YLR058C, strain SHM2, stronger effect = lower value 1.01 | locus YLR102C, strain apc9, stronger effect = lower value 0.997 | locus YLR113W, strain HOG1, stronger effect = lower value 1.02 | locus YLR221C, strain rsa3, stronger effect = lower value 0.977 | locus YLR258W, strain gsy2, stronger effect = lower value 1.02 | locus YLR262C, strain YPT6 (second series), stronger effect = lower value 0.941 | locus YLR262C, strain YPT6, stronger effect = lower value 0.982 | locus YLR268W, strain sec22, stronger effect = lower value 0.992 | locus YLR320W, strain mms22, stronger effect = lower value 0.994 | locus YLR330W, strain CHS5, stronger effect = lower value 1.01 | locus YLR342W, strain FKS1 (second series), stronger effect = lower value 1.01 | locus YLR342W, strain FKS1, stronger effect = lower value 0.981 | locus YLR357W, strain rsc2, stronger effect = lower value 0.957 | locus YLR370C, strain arc18, stronger effect = lower value 1 | locus YLR371W, strain rom2, stronger effect = lower value 1 | locus YLR384C, strain iki3, stronger effect = lower value 1 | locus YLR418C, strain cdc73, stronger effect = lower value 0.993 | locus YML016C, strain PPZ1, stronger effect = lower value 1 | locus YML032C, strain rad52, stronger effect = lower value 1 | locus YML120C, strain ndi1, stronger effect = lower value 0.962 | locus YML124C, strain tub3, stronger effect = lower value 1 | locus YMR058W, strain fet3, stronger effect = lower value 0.985 | locus YMR078C, strain ctf18, stronger effect = lower value 1.03 | locus YMR125W, strain sto1, stronger effect = lower value 0.929 | locus YMR129W, stronger effect = lower value 0.996 | locus YMR205C, strain PFK2, stronger effect = lower value 0.934 | locus YMR223W, strain ubp8, stronger effect = lower value 1.01 | locus YMR231W, strain pep5, stronger effect = lower value 0.997 | [2] 1.02 | [3] 1.06 | locus YNL067W, strain RPL9B, stronger effect = lower value 1.01 | locus YNL071W, strain lat1, stronger effect = lower value 0.984 | locus YNL153C, strain GIM3, stronger effect = lower value 1.01 | locus YNL183C, strain NPR1, stronger effect = lower value 0.97 | locus YNL209W, strain ssb2, stronger effect = lower value 0.997 | locus YNL233W, strain BNI4, stronger effect = lower value 1.01 | locus YNL248C, strain rpa49, stronger effect = lower value 0.906 | locus YNL250W, strain rad50, stronger effect = lower value 1.02 | locus YNL271C, strain bni1, stronger effect = lower value 0.997 | locus YNL298W, strain CLA4, stronger effect = lower value 0.991 | locus YNL307C, strain MCK1, stronger effect = lower value 1.01 | locus YNL322C, strain KRE1 (second series), stronger effect = lower value 0.993 | [4] 1.01 | locus YNR049C, strain mso1, stronger effect = lower value 1.01 | locus YNR052C, strain pop2, stronger effect = lower value 1 | locus YOL006C, strain TOP1, stronger effect = lower value 1.01 | locus YOL012C, strain htz1 1.24 | locus YOL147C, strain pex11, stronger effect = lower value 1.01 | locus YOR001W, strain rrp6, stronger effect = lower value 1.07 | locus YOR061W, strain CKA2, stronger effect = lower value 1.01 | locus YOR069W, strain VPS5, stronger effect = lower value 1.01 | locus YOR070C, strain gyp1, stronger effect = lower value 1 | locus YOR080W, strain dia2, stronger effect = lower value 0.996 | locus YOR083W, strain WHI5, stronger effect = lower value 0.94 | locus YOR106W, strain vam3, stronger effect = lower value 0.922 | locus YOR136W, strain idh2, stronger effect = lower value 1.02 | locus YOR144C, strain elg1, stronger effect = lower value 1 | locus YOR184W, strain ser1, stronger effect = lower value 1.01 | locus YOR231W, strain MKK1, stronger effect = lower value 1.02 | locus YOR265W, strain rbl2, stronger effect = lower value 0.992 | locus YOR270C, strain vph1, stronger effect = lower value 0.875 | locus YOR290C, strain snf2, stronger effect = lower value 0.953 | locus YOR316C, strain cot1, stronger effect = lower value 1 | locus YPL051W, strain arl3, stronger effect = lower value 1.02 | locus YPL078C, strain atp4, stronger effect = lower value 0.931 | locus YPL106C, strain sse1, stronger effect = lower value 1.03 | locus YPL240C, strain hsp82, stronger effect = lower value 1 | locus YPL241C, strain CIN2, stronger effect = lower value 1.01 | locus YPL256C, strain CLN2, stronger effect = lower value 0.994 | locus YPR119W, strain clb2, stronger effect = lower value 1.01 | locus YPR141C, strain kar3, stronger effect = lower value 1.01 | locus YPR163C, strain tif3, stronger effect = lower value 1 | locus YPR167C, strain met16, stronger effect = lower value 1.01 | strain wtn01, stronger effect = lower value 0.991
